What was measured:
Test in all cases: DAPPL (digital affinity profiling via proximity ligation, sequencing); 10 mM Tris-HCl pH 7.5, 50 mM NaCl, 1 mM DTT, 4% glycerol, room temperature, 30 min; GST-TFs on glutathione beads, 16-mer random dsDNA library, 0.1% formaldehyde crosslink after washing; high values mean tight binding
Conditions in all cases: protein: recombinant; tags: N-terminal GST; dsDNA, one strand shown
[1] = target: T1, FLI1 (Homo sapiens, UniProt Q01543 1-452)
T1 sequence: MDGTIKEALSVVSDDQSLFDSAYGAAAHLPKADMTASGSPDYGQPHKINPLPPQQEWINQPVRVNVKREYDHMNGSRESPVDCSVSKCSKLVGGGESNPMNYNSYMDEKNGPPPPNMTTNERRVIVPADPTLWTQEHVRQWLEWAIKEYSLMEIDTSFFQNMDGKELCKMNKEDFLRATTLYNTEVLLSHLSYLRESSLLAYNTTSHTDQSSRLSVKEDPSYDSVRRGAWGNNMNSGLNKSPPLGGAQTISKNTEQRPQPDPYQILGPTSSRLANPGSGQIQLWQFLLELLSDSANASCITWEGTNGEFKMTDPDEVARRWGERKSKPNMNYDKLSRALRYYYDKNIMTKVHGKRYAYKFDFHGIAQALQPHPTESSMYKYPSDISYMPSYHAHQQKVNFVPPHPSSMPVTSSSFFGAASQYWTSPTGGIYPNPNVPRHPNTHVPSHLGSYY
Outline: (§1)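 Human transcription factors carrying a GST fusion were produced in yeast, bound to glutathione beads, tagged with DNA barcodes and pooled together with a tag-only sample. Each pool was held with 200 nmole of a random double-stranded 16-mer DNA library in Tris/NaCl/DTT/glycerol buffer for 30 min at room temperature, then washed, crosslinked in 0.1% formaldehyde, proximity-ligated with BsaI/T4 ligase (1 h, 37 °C), PCR-amplified and sequenced on an Illumina NextSeq500. Binding signal is the read frequency of each hexamer for a given factor divided by its frequency in the tag-only sample.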

[2] = target: T2, ELK1 (Homo sapiens, UniProt P19419 1-428)
T2 sequence: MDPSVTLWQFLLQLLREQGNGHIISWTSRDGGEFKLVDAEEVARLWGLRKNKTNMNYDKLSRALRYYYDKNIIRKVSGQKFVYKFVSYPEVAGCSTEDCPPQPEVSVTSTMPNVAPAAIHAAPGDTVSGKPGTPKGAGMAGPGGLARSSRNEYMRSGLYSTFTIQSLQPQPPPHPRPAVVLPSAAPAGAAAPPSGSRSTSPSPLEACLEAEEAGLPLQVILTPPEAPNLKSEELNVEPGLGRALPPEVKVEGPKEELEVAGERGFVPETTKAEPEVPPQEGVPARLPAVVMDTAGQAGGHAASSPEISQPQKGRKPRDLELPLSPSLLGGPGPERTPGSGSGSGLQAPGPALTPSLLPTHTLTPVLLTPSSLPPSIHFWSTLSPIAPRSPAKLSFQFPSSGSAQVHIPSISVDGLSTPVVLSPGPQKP
Outline: as §1

[3] = target: T3, GABPA (Homo sapiens, UniProt Q06546 1-454)
T3 sequence: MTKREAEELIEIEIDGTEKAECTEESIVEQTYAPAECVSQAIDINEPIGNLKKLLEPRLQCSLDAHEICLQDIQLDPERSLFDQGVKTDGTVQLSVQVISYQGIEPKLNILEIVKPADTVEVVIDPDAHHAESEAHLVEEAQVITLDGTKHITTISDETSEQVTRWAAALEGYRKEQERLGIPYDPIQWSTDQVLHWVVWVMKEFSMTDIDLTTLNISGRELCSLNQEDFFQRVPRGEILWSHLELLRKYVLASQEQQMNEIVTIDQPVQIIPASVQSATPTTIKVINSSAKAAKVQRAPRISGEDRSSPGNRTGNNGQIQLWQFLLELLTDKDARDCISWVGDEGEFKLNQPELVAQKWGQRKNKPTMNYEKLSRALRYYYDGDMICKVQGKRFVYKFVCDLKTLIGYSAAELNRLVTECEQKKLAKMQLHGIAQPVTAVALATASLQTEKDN
Outline: as §1

[4] = target: T4, ERG (Homo sapiens, UniProt P11308 1-479)
T4 sequence: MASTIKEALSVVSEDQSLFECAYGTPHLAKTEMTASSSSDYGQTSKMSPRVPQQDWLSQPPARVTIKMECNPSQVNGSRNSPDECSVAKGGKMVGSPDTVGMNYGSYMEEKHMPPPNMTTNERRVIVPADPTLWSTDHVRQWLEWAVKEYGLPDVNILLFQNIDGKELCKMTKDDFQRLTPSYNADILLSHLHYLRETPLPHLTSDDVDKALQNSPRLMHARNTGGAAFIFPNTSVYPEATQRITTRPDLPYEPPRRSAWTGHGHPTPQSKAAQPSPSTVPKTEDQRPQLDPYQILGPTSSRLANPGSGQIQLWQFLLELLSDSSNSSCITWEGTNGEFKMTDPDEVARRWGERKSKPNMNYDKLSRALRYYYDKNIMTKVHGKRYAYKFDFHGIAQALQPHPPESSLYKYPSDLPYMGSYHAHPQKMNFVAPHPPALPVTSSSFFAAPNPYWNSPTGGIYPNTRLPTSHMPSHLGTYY
Outline: as §1

[5] = target: ELF1 (Homo sapiens, UniProt P32519 1-619)
Sequence of ELF1 (P32519 whole entry): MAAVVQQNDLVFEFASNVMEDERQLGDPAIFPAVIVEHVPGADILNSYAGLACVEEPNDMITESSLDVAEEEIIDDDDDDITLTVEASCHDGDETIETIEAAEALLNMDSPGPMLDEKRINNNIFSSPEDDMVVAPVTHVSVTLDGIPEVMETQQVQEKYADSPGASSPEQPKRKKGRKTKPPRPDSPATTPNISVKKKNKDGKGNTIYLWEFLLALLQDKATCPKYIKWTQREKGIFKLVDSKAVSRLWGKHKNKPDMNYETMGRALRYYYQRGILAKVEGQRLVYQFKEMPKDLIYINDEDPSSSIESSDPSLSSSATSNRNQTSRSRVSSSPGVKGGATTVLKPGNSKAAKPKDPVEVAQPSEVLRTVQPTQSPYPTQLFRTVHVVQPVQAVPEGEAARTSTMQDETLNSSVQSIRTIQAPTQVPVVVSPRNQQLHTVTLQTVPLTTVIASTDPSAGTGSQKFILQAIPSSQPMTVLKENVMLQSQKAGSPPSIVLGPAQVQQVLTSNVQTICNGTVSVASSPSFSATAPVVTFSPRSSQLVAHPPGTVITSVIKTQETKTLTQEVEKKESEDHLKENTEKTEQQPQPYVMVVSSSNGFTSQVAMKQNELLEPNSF
Outline: as §1

[6] = target: T5, EHF (Homo sapiens, UniProt Q9NZC4 1-300)
T5 sequence: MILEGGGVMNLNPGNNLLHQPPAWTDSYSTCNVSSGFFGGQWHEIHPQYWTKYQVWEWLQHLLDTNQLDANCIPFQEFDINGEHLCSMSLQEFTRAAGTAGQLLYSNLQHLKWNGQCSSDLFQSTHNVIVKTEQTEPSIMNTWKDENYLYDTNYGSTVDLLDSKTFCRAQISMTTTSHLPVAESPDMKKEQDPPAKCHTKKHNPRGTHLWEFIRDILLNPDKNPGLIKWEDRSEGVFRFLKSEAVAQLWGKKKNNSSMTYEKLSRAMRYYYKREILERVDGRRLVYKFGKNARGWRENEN
Outline: as §1

[7] = target: SPI1 (Homo sapiens, UniProt P17947 1-270)
Outline: as §1

[8] = target: SPIB (Homo sapiens, UniProt Q01892 1-262)
Sequence of SPIB (Q01892 whole entry): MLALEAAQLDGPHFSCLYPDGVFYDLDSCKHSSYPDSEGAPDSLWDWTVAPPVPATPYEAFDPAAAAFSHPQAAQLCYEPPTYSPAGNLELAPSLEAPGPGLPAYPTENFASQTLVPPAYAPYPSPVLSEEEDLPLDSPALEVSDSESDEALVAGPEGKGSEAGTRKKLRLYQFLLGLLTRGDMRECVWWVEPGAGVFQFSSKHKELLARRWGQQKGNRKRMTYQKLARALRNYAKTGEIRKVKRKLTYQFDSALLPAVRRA
Outline: as §1

[9] = target: T6, ELK3 (Homo sapiens, UniProt P41970 1-407)
T6 sequence: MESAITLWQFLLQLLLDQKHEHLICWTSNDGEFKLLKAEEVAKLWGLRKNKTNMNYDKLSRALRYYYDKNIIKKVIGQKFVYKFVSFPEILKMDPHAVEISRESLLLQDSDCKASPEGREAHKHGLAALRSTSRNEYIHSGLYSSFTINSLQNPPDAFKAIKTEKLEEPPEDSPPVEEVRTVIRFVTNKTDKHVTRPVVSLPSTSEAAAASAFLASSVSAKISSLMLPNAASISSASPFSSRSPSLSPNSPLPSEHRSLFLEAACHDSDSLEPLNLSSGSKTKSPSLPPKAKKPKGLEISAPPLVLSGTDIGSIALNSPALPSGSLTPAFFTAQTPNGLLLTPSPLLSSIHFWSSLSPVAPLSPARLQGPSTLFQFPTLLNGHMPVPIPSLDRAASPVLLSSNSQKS
Outline: as §1

| Sequence | binding signal [1] | binding signal [2] | binding signal [3] | binding signal [4] | binding signal [5] | binding signal [6] | binding signal [7] | binding signal [8] | binding signal [9] |
| --- | --- | --- | --- | --- | --- | --- | --- | --- | --- |
| CTTGTC | 1.17 fold enrichment (6-mer frequency, TF over GST control) | 1.33 fold enrichment (6-mer frequency, TF over GST control) | 1.32 fold enrichment (6-mer frequency, TF over GST control) | 1.19 fold enrichment (6-mer frequency, TF over GST control) | 1.22 fold enrichment (6-mer frequency, TF over GST control) | 1.19 fold enrichment (6-mer frequency, TF over GST control) | 1.35 fold enrichment (6-mer frequency, TF over GST control) | 1.23 fold enrichment (6-mer frequency, TF over GST control) | 1.34 fold enrichment (6-mer frequency, TF over GST control) |
| CTGACG | 1.19 fold enrichment (6-mer frequency, TF over GST control) | 1.09 fold enrichment (6-mer frequency, TF over GST control) | 1.23 fold enrichment (6-mer frequency, TF over GST control) | 1.06 fold enrichment (6-mer frequency, TF over GST control) | 1.16 fold enrichment (6-mer frequency, TF over GST control) | 1.01 fold enrichment (6-mer frequency, TF over GST control) | 1.06 fold enrichment (6-mer frequency, TF over GST control) | 1.13 fold enrichment (6-mer frequency, TF over GST control) | 1.03 fold enrichment (6-mer frequency, TF over GST control) |
| CTTTTA | 1.41 fold enrichment (6-mer frequency, TF over GST control) | 1.28 fold enrichment (6-mer frequency, TF over GST control) | 1.41 fold enrichment (6-mer frequency, TF over GST control) | 1.28 fold enrichment (6-mer frequency, TF over GST control) | 1.29 fold enrichment (6-mer frequency, TF over GST control) | 1.28 fold enrichment (6-mer frequency, TF over GST control) | 1.4 fold enrichment (6-mer frequency, TF over GST control) | 1.35 fold enrichment (6-mer frequency, TF over GST control) | 1.4 fold enrichment (6-mer frequency, TF over GST control) |
| TAAACA | 1.19 fold enrichment (6-mer frequency, TF over GST control) | 1.2 fold enrichment (6-mer frequency, TF over GST control) | 1.19 fold enrichment (6-mer frequency, TF over GST control) | 1.21 fold enrichment (6-mer frequency, TF over GST control) | 1.22 fold enrichment (6-mer frequency, TF over GST control) | 1.2 fold enrichment (6-mer frequency, TF over GST control) | 1.21 fold enrichment (6-mer frequency, TF over GST control) | 1.16 fold enrichment (6-mer frequency, TF over GST control) | 1.23 fold enrichment (6-mer frequency, TF over GST control) |
| TGGGCT | 1.38 fold enrichment (6-mer frequency, TF over GST control) | 1.33 fold enrichment (6-mer frequency, TF over GST control) | 1.48 fold enrichment (6-mer frequency, TF over GST control) | 1.34 fold enrichment (6-mer frequency, TF over GST control) | 1.48 fold enrichment (6-mer frequency, TF over GST control) | 1.44 fold enrichment (6-mer frequency, TF over GST control) | 1.43 fold enrichment (6-mer frequency, TF over GST control) | 1.38 fold enrichment (6-mer frequency, TF over GST control) | 1.49 fold enrichment (6-mer frequency, TF over GST control) |
| GTCTAA | 1.05 fold enrichment (6-mer frequency, TF over GST control) | 1.03 fold enrichment (6-mer frequency, TF over GST control) | 1.14 fold enrichment (6-mer frequency, TF over GST control) | 1.09 fold enrichment (6-mer frequency, TF over GST control) | 1.09 fold enrichment (6-mer frequency, TF over GST control) | 1.02 fold enrichment (6-mer frequency, TF over GST control) | 1.08 fold enrichment (6-mer frequency, TF over GST control) | 1.09 fold enrichment (6-mer frequency, TF over GST control) | 1.12 fold enrichment (6-mer frequency, TF over GST control) |
| GCTACC | 1.18 fold enrichment (6-mer frequency, TF over GST control) | 1.27 fold enrichment (6-mer frequency, TF over GST control) | 1.25 fold enrichment (6-mer frequency, TF over GST control) | 1.26 fold enrichment (6-mer frequency, TF over GST control) | 1.29 fold enrichment (6-mer frequency, TF over GST control) | 1.09 fold enrichment (6-mer frequency, TF over GST control) | 1.11 fold enrichment (6-mer frequency, TF over GST control) | 1.28 fold enrichment (6-mer frequency, TF over GST control) | 1.39 fold enrichment (6-mer frequency, TF over GST control) |
| CTCTCC | 1.35 fold enrichment (6-mer frequency, TF over GST control) | 1.33 fold enrichment (6-mer frequency, TF over GST control) | 1.37 fold enrichment (6-mer frequency, TF over GST control) | 1.22 fold enrichment (6-mer frequency, TF over GST control) | 1.4 fold enrichment (6-mer frequency, TF over GST control) | 1.34 fold enrichment (6-mer frequency, TF over GST control) | 1.41 fold enrichment (6-mer frequency, TF over GST control) | 1.35 fold enrichment (6-mer frequency, TF over GST control) | 1.37 fold enrichment (6-mer frequency, TF over GST control) |

— article PMC7862700, “An all-to-all approach to the identification of sequence-specific readers for epigenetic DNA modifications on cytosine”
